gsp antag: gsp mutant antagonism; Potency, µM (top dose mostly 76.9 µM), inactives show top-dose activity change, negative = inhibition, usual class: inhibitors; hit rate 0.4% among 340,000; gsp-mutant cells, cAMP HTRF, 30 min; calls by dose curve; cell line not stated here;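 further: intracellular cAMP measured with PDE inhibitor Ro 20-1724 present during compound exposure; on the % scale 0 is the no-effect control and ±100 the full control effect; nearly all actives have a fitted effect of over 65% in size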
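Cells, 2000/well, grown 16–24 h in DMEM 10% FBS with 0.5 mg/ml G418, then compounds plus […] (300 uM addition stock), 30 min at 37C. cAMP read by HTRF (cAMP-d2 and anti-cAMP antibody-K in lysis buffer) after 30 min RT.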
Chronic BCR inh: blocks chronic active B-cell receptor signaling; Potency, µM (highest dose often 46.1 µM), without a hit: at the top dose activity change, negative = inhibition, hits mostly inhibitors; ABC-DLBCL IkBa-CBG/CBR reporter, luminescence ratio, 4 h; hit rate 0.05% among 340,000; active means well fitted inhibition curve with a large enough effect in the signal ratio, with a control signal flat, not every such curve was filed as active; inconclusive means small, poorly fitted or top-dose-only effect, or effect the other way, or a change in a side signal; the % refers to the signal ratio;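 further: plate controls were basal doxycycline-induced cells for no effect and cells given 10 µM MG132 for full effect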
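TMD8 human ABC-DLBCL cells with doxycycline-inducible IκBα–green luciferase fusion and unfused red luciferase, in 0.5% FBS medium; compounds up to 46 uM, 4 h at 37C. Green/red luminescence ratio, filter-overlap corrected, fitted to concentration-response curves.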
S-ASM inh: blocks human secretory acid sphingomyelinase | P17405 | placental ASM, HMU-PC fluorogenic substrate, 60 min | Potency, µM (doses to about 57.5 µM), for inactives: at the top dose activity change, negative = inhibition, usual class: inhibitors | hit rate 0.006% among 340,000; active means well fitted inhibition curve with a large enough effect; inconclusive means small, poorly fitted or top-dose-only effect; inactive means no such curve, though single readings can be large or run the other way
Target sequence (P17405 47-631 limits assumed): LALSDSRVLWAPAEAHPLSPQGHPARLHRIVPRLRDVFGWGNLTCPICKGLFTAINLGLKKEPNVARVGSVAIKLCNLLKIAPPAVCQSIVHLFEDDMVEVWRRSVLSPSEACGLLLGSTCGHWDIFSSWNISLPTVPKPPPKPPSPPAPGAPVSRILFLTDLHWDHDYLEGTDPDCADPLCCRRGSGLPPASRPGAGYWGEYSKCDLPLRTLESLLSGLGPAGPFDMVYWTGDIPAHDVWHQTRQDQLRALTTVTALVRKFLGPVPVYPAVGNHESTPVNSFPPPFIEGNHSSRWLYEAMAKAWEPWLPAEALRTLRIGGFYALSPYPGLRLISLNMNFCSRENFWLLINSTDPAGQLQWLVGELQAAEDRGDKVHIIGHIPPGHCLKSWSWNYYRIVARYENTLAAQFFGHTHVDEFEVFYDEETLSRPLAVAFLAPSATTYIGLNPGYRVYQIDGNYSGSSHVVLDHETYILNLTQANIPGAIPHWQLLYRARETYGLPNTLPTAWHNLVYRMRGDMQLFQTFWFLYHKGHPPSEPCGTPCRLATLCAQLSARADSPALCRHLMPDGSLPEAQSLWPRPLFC
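Steps: dispense placental human ASM, pin compound, wait 10 min at room temperature, add HMU-PC0 substrate at 9 uM final, incubate 60 min at 37 °C, add stop solution raising pH to 10, read fluorescence.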
MBNL1 CUG block: inhibitors of human MBNL1 binding to CUG repeat RNA | Q9NR56 | TR-FRET MBNL1-His/biotin-(CUG)12 binding, 665/545 ratio | Potency, µM (top dose mostly 57.5 µM), without a hit: top-dose activity change, negative = inhibition, usual class: inhibitors | hit rate 0.036% among 280,000; active means well fitted inhibition curve with a large enough effect in the signal ratio, with a control signal flat, not every such curve was filed as active; inconclusive means small, poorly fitted or top-dose-only effect, or effect the other way, or a change in a side signal; inactive means no such curve, though single readings can be large or run the other way; the % refers to the signal ratio; further: on the % scale 0 is the no-effect control and ±100 the full control effect
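Inhibition of protein-RNA binding appears as loss of TR-FRET between terbium anti-His antibody on MBNL1-His and streptavidin-XL665 on biotin-(CUG)12. Activity is normalized to buffer-only and uninhibited-complex controls.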
gsp ag: activates gsp, the McCune-Albright syndrome mutation; gsp mutant cells, cAMP HTRF, 30 min; Potency, µM (series often up to 76.9 µM), for inactives: top-dose activation (cAMP increase), usual class: activators; hit rate 0.13% among 340,000; AID 624287; active means well fitted activation curve with a large enough effect; inconclusive means small, poorly fitted or top-dose-only effect, or another doubt; inactive means no such curve, though single readings can be large or run the other way; cell line not stated here;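 further: phosphodiesterase inhibitor Ro 20-1724 added with compounds to block cAMP breakdown; nearly all actives have a fitted effect of over 60% in size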
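Cells in DMEM/10% FBS with G418 were pretreated with compounds in DMSO plus […] (300 uM stock) for 30 min at 37C. cAMP was measured by HTRF (cAMP-d2 plus anti-cAMP antibody-K) after 30 min at room temperature.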
* marks the source's active call; other numbers are inactive results; i = inactive; ? = inconclusive; . = no result shown; [ ] = another dose, or the depositor's remark. This is a sample that favours compounds with a hit; in the whole collection about 0.62% have one here. Potency means the concentration at half of the fitted maximal effect.

SMILES | gsp antag | Chronic BCR inh | S-ASM inh | MBNL1 CUG block | gsp ag
Cc1cc(C)cc(C(=O)OCC(=O)NCc2cccs2)c1 | 13.2% | -8.7% | -2.3% | -7.1% | ?
CN1c2ccccc2C(O)=C(C(=S)Nc2ccc(F)c(Cl)c2)S1(=O)=O | 39.8µM* | ? | 16.0% | 3.7% | 9.1%[15.4 µM]
N#CCC(=O)N/N=C\c1cccc(OC/C=C/c2ccccc2)c1 | -12.5% | ? | -11.8% | 12.2% | 4.8%
CC(C)=CCc1cc(-c2oc3cc(O)cc(O)c3c(=O)c2O)ccc1O | 1.7% | . | -1.8% | . | .
Cc1nnc(-c2cccc(Br)c2)c2cn(-c3ccc(Br)cc3)nc12 | ? | 6.9% | -3.2% | 23.4% | 3.5%
C=CCOc1ccc(C2C(C(=O)c3ccco3)=C(O)C(=O)N2Cc2cccnc2)cc1 (stereo not given) | 13.8% | 2.1% | -3.0% | 12.9% | 28.2µM*
Cc1ccc(N2CC(NC(=O)c3cc4ccccc4o3)CC2=O)cc1 (stereo not given) | . | -12.4% | . | . | .
Cc1cccc(C)c1NC(=O)CN(C)C(=O)C1CCN(c2ncnc3sc(C)c(C)c23)CC1 | -20.0% | 3.8% | -0.2% | . | ?
CCc1ccc(CNC(=O)C2CCN(S(=O)(=O)N3CCCCC3)CC2)cc1 | . | . | . | . | 7.1%
Cc1nc(SCC(=O)Nc2cccc(S(=O)(=O)N3CCOCC3)c2)nc(C)c1C | 20.5% | -2.0% | 5.1% | . | ?
CCC(=O)Oc1ccc(C/C(=N\O)c2ccc(O)cc2O)o1 | 5.62µM* | ? | -4.0% | -4.2% | -19.8%
COc1cc(CNCc2ccncc2)cc(Br)c1OCc1ccccc1F | 31.6µM* | 4.2% | -3.5% | -6.8% | -41.6%
Cc1ccc(/C=C2/SC(=S)N(c3ccc(S(=O)(=O)Nc4nccs4)cc3)C2=O)cc1 | 31.6µM* | ? | -16.5% | -14.7% | 1.9%[15.4 µM]
CNC(=O)c1cc(C(=O)c2ccc(F)cc2C(F)(F)F)c[nH]1 | 13.4% | -7.4% | 4.1% | -3.4% | 0.1%
CCC(=O)N1CCN(c2ccnc3cc(Cl)ccc23)CC1 | -4.4% | -0.4% | -1.0% | 2.3% | -31.2%[15.4 µM]
CCCCn1c(N)c(N(CCOC)C(=O)c2ccc3c(c2)OCCO3)c(=O)[nH]c1=O | 2.8% | -6.3% | -3.3% | . | -1.0%
O=[N+]([O-])c1cc([N+](=O)[O-])c(Oc2cc(Cl)ccc2Cl)cc1NC1CCCCCCC1 | 0.2% | -15.3% | 5.0% | 1.7% | 3.6%
Cc1c(C(=O)Nc2cccc(C(F)(F)F)c2)oc2ccc(S(=O)(=O)N3CCC4(CC3)OCCO4)cc12 | . | -2.4% | . | . | .
O=C(COC(=O)c1c2ccccc2cc2ccccc12)Nc1ncc(C(F)(F)F)cc1Cl | -0.9% | ? | i | 22.7% | 25.1µM*
COc1ccc(CCNC(=O)COc2ccc(N(C)S(=O)(=O)c3ccc(C)cc3)cc2)cc1OC | ? | 6.9% | -2.4% | -4.8% | ?
CN(C(=O)Cn1c(=O)oc2ccccc21)C1CCCCC1 | 11.1% | -1.9% | -1.7% | . | -11.4%
CCCCNc1c(-c2ccc(OC)c(SC(C)CC)c2)nc2ccc(C)cn12 (stereo not given) | 28.2µM* | ? | 235.2% | . | .
O=C(/C=C/c1ccc(Cl)cc1Cl)NCCSCc1ccccc1 | 7.5% | ? | -1.1% | 4.8% | 1.3%
O=C(c1cncc(Br)c1)N1CCN(S(=O)(=O)c2ccc3ccccc3c2)CC1 | -18.5% | -5.0% | -3.1% | . | 9.9%[15.4 µM]
COc1ccc(CN2C(=O)c3cccnc3C2=O)cc1S(=O)(=O)NC(C)C | 19.6% | 0.4% | 6.1% | ? | 22.4µM*
SMILES | gsp antag | Chronic BCR inh | S-ASM inh | MBNL1 CUG block | gsp ag
COc1ccc(CCNC(=O)c2ccc(N(C)S(=O)(=O)c3ccc(C)cc3)cc2)cc1OC | 28.2µM* | 0.0% | 0.5% | -0.6% | 5.6%
O=C(NC(Nc1nc2ccc([N+](=O)[O-])cc2s1)(C(F)(F)F)C(F)(F)F)c1cccnc1 | 35.5µM* | ? | -7.0% | ? | ?
COc1cc(CCC(=O)OCC(=O)Nc2ccc(C)cc2Cl)cc(OC)c1OC | 2.2% | -0.1% | -1.1% | -9.7% | 25.2%
CCOC(=O)[C@H]1[C@H]2COc3ccc(OC)cc3[C@@H]2N2C(=O)CN(CC3CCCO3)C(=O)[C@@]12C (stereo not given in full) | -3.8% | 3.5% | -0.4% | . | -9.9%
CCOC(=O)c1c[nH]c2c(C(F)(F)F)cccc2c1=O | -2.4% | -2.6% | -6.3% | -3.9% | 17.0%[15.4 µM]
COc1cc(/C=C/C(=O)OCC(=O)Nc2ccc3[nH]c(=O)[nH]c3c2)ccc1OC(F)F | . | . | . | . | -90.4%
CCN(Cc1ccc2c(c1)OCCO2)C(=O)CSc1nc(C)nc2sc(C)c(C)c12 | 50.1µM* | ? | -7.9% | . | -74.7%
O=[N+]([O-])c1ccc2nc(SCc3ccccc3Cl)sc2c1 | 25.1µM* | ? | -5.4% | -15.4% | -12.0%
Cn1cc(/C=C2\SC(=O)N(c3ccc(O)cc3)C2=O)c2ccccc21 | 31.6µM* | ? | -7.0% | -3.0% | 0.1%
Cn1cc(/C=C2\SC(=O)N(c3ccccc3)C2=O)c2ccccc21 | 44.7µM* | ? | -1.9% | -7.8% | -6.4%[15.4 µM]
O=C(Nc1nc2ccccc2c(=O)s1)c1ccc(F)cc1Cl | 7.1% | -2.9% | -1.2% | 0.5% | 14.1µM*
COc1ccc(Nc2nnc(-c3ccc(O)cc3)c3ccccc23)cc1 | 25.1µM* | ? | -5.3% | ? | -1.2%
O=C(c1ccco1)N1CCN(Cc2cc(=O)c(OCc3ccccc3)co2)CC1 | 7.6% | -5.4% | . | . | 20µM*
Cn1c(=O)c2c(ncn2CC(=O)NC2CCCCC2)n(C)c1=O | 13.5% | -0.8% | -1.8% | -5.9% | 12.6µM*
Cc1cc(C(=O)COC(=O)c2ccc(O)cc2O)c(C)n1-c1ccccc1 | ? | ? | -12.4% | . | -47.2%
CCCNS(=O)(=O)c1cc(CN2C(=O)c3cccnc3C2=O)ccc1OC | 3.0% | ? | 0.8% | ? | 31.6µM*
O=C(COC(=O)C1=NN(c2ccccc2)C(=O)CC1)Nc1nc(-c2ccc(F)cc2)cs1 | -15.9% | 6.9% | -7.2% | . | -23.4%[15.4 µM]
O=C(c1ccc(Cl)cc1)N1CCN(c2ccnc3cc(Cl)ccc23)CC1 | 39.8µM* | ? | -3.5% | 3.5% | 11.3%[15.4 µM]
COc1cccc(CNC(=O)COC(=O)/C(C#N)=C/c2ccc(N(C)C)cc2)c1 | 11.3% | 2.5% | -5.2% | . | 25.1µM*
COc1cccc(S(=O)(=O)NCc2ccc(C(=O)Nc3ccc(Cl)c(Cl)c3)cc2)c1 | -26.5% | ? | -12.3% | -10.2% | 10.7%
CCOC(=O)COc1cc(-n2c(=S)[nH]c3cc(OC)c(OC)cc3c2=O)c(Cl)cc1Cl | 12.6µM* | ? | -25.3% | . | -3.0%[15.4 µM]
CCN1CCN(S(=O)(=O)c2ccc(OC)c(NC(=O)c3ccccc3F)c2)CC1 | 2.2% | 1.1% | 4.4% | . | -14.9%
O=C(CSCC(=O)N1CCOCC1)Nc1nc(-c2ccccc2)cs1 | -14.9% | 6.1% | -1.1% | 3.9% | ?
